Assay outcomes from PubChem BioAssay.
SARS PLP yeast: inhibitors of SARS-CoV papain-like protease in yeast; S. cerevisiae expressing SARS-CoV PLpro, growth rescue; Potency, µM (top dose mostly 32.9 µM), hits mostly activators; actives 0.19% (n = 330,000); calls by dose curve; note: nearly all actives have a fitted effect of over 55% in size
AMA1 RON2 block: AMA1-RON2 (P. falciparum) interaction inhibition; AlphaScreen AMA1-biotinylated RON2 peptide binding; Potency, µM (doses to about 58.2 µM), most hits filed as inhibitors; actives 0.2% (n = 360,000); AID 720542; note: nearly all actives have a fitted effect of over 45% in size
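AMA1 (3D7) with his tag at 25 nM final met compounds first, then biotinylated RON2 peptide at 25 nM; detection used donor plus acceptor beads, 10 µg/mL apiece, read by AlphaScreen after 30 min at room temperature.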
Pf growth 48h: P. falciparum growth inhibition at 48 hours (one generation); P. falciparum luciferase growth in erythrocytes, 48 h; actives 5.9% (n = 310,000); Potency, µM (doses to about 28.7 µM), most hits filed as inhibitors
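Here the parasites carry a stable luciferase gene and grow inside erythrocytes in Albumax-based RPMI medium with compound for one erythrocytic cycle. Activity is scored as loss of luminescent signal.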
Shiga toxin inh: inhibitors of Shiga toxin in Vero cells | actives 9.2% (n = 290,000) | inhibition, % at 38.7 µM | AID 2315 | Vero cells, Shiga toxin protein synthesis inhibition reporter; in the data active = inhibition mostly above about 28%, no sharp cut-off; inactive = mostly below about 43%
CHX counter: affects cycloheximide protein synthesis inhibition readout, counter-screen; max response, %; actives 12% (n = 300,000); cell reporter, cycloheximide protein synthesis inhibition counterscreen; in the data active = max response mostly above about 13%, no sharp cut-off; inactive = mostly below about 14%; note: read at 38.3 µM for the half of the compounds with a filed dose
Pf growth 96h: P. falciparum growth inhibition at 96 hours; P. falciparum luciferase reporter growth, 96 h; Potency, µM (top dose mostly 28.7 µM), hits mostly inhibitors; actives 6.9% (n = 320,000); AID 504834
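96 h incubation, 37 C, 5% CO2, of luciferase-reporter P. falciparum-infected RBCs (2% hematocrit, 0.05% parasitemia final) with test compounds; endpoint luminescence.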
Of the large screens only hits and unclear results are named; the others gave an inactive call. Most compounds without a hit are left out; they make up all but 19% or so of the library. Unless noted, calls come from the whole dose curve; as a rule, active = well fitted curve in the direction sought with a large enough effect; inconclusive = small, poorly fitted or top-dose-only effect, or another doubt; inactive = no such curve, though single readings can be large; an effect the other way counts as inactive or inconclusive.

c1ccc(CSc2ccc(-c3cccnc3)nn2)nc1	Shiga toxin inh 50, CHX counter 21
CCOCCCNC(=O)/C=C1\Sc2ccccc2N(Cc2ccccc2F)C1=O	Shiga toxin inh 130.6, CHX counter 31.9, Pf growth 96h inconclusive
Cc1cccc(CC2SC(N)=NC2=O)c1 (stereo not drawn)	none
COc1cc2[nH]c(=O)n(CCCC(=O)NCCc3ccccc3)c(=O)c2cc1OC	Pf growth 48h inconclusive, Pf growth 96h 5.2µM
CCCCN1C(=O)C2(NNc3ccccc3O2)c2ccccc21 (stereo not drawn)	Pf growth 48h 10.4µM, Shiga toxin inh 62.4, CHX counter 46.8 (no result: Pf growth 96h)
O=C(Nc1ccc2oc(=O)ccc2c1)c1cccnc1Cl	Pf growth 96h inconclusive
Cc1ccc(CN2CCC(C(=O)Nc3ccc(Oc4cccnc4)cc3)CC2)cc1	Pf growth 48h 10µM
COc1ccc(N=Cc2nc(-c3ccco3)oc2O)cc1	Shiga toxin inh 102, CHX counter 51
CCC(C)Sc1ccc([C@H]2N[C@@](C)(C(=O)OC)[C@H]3C(=O)N(CC)C(=O)[C@@H]23)cc1 (stereo partly drawn)	Pf growth 48h inconclusive (no result: Shiga toxin inh, CHX counter)
O=C(Cn1c(=O)n(CC2CCCO2)c(=O)c2ccccc21)c1ccccc1 (stereo not drawn)	Pf growth 96h inconclusive
CCO[C@@H]1OC(C(=O)NCc2nc3ccccc3[nH]2)=C[C@H](c2ccccc2)[C@H]1CCCO	Pf growth 48h inconclusive, Pf growth 96h inconclusive
CCN(CC)c1cc(C)c2cc(NC(=O)c3ccccc3F)ccc2n1	Pf growth 48h 10µM, CHX counter 16, Pf growth 96h inconclusive
CC(NC(=O)c1cccs1)C(c1cccs1)N1CCOCC1 (stereo not drawn)	Pf growth 96h 2.62µM
COc1ccc(NC(=O)CSc2nnc(NC(=O)C3CCC3)s2)cc1	none (no result: SARS PLP yeast)
O=C(O)C(c1ccccc1)C1(O)CC2CCC1C2 (stereo not drawn)	none (no result: SARS PLP yeast, Pf growth 48h, Shiga toxin inh, CHX counter, Pf growth 96h)
O=C(C1CCN(c2nc(-c3ccccc3)nc3c2CCC3)CC1)N1CCC(O)CC1	Pf growth 48h 3.7µM, Pf growth 96h inconclusive (no result: SARS PLP yeast)
CCC(C)[C@H](NS(=O)(=O)c1ccc(C)cc1)C(=O)N1CCC(C(=O)N[C@@H](Cc2ccccc2)C(=O)O)CC1 (stereo partly drawn)	none
Cc1occc1C(=O)N/N=C/C1=C(N2CCOCC2)C(=C\c2ccc(Cl)cc2Cl)/CC1	Shiga toxin inh active, CHX counter 16
COc1cccc(CN2CCNC(=O)C2CC(=O)NCCn2cccn2)c1OC (stereo not drawn)	Pf growth 96h inconclusive
COc1ccc(/C=C2/SC(=O)N(CC(O)Cn3c4ccccc4c4ccccc43)C2=O)cc1 (stereo not drawn)	Pf growth 48h inconclusive, Pf growth 96h inconclusive
CC(C)c1ccc(N(C(=O)c2csnn2)C(C(=O)NC2CCCC2)c2ccncc2)cc1 (stereo not drawn)	Shiga toxin inh 65.8, CHX counter 30.3
COC(=O)c1nn(C23CC4CC(CC(C4)C2)C3)c2c1C(=O)N(c1ccc(Br)cc1)C2=O	none (no result: Pf growth 48h)
Cc1ccc2nc(NC(=O)c3ccccc3F)sc2c1	Shiga toxin inh 83, CHX counter 39, Pf growth 96h inconclusive
COCCNC(=O)c1ccc2c(=O)n(Cc3ccco3)c(SCC(=O)NC3CCCC3)nc2c1	Pf growth 96h 12µM (no result: Pf growth 48h)
O=C(CN1CCCc2ccccc21)N/N=C/c1ccccc1	CHX counter 21.3
Nc1n[nH]c2c1C1(CCCCC1)Cc1ccccc1-2	Pf growth 96h inconclusive
CCOC(=O)C1(Cc2ccc(Cl)cc2)CCN(C(=O)c2cc(C)nc(C)n2)CC1	Pf growth 96h inconclusive
CN(C(=O)c1cc(-n2cnnc2)ccc1Cl)c1ccccc1	Shiga toxin inh 43, CHX counter 17
CCOC(=O)C1=C(c2ccccc2)NC(SCC(=O)Nc2cccc(C)c2)=C(C#N)C1c1ccco1 (stereo not drawn)	Pf growth 48h 9.3µM
O=C(Nc1cccc(Cl)c1)c1csc(-c2ccccc2)n1	CHX counter 43.0
COc1cc(C(CCN2CCCC(C)C2)c2c(OC)cc(OC)c3c(C)cc(=O)oc23)cc(OC)c1OC (stereo not drawn)	none (no result: SARS PLP yeast, AMA1 RON2 block, Pf growth 48h, Pf growth 96h)
O=C(c1cc(COc2ccc(F)cc2Cl)on1)N1CCC(OCc2cccnc2)CC1	Pf growth 48h inconclusive
Cc1ccc2nc(-c3ccccc3)cc(C(=O)N3CCN(S(=O)(=O)c4c(C)noc4C)CC3)c2c1	AMA1 RON2 block inconclusive, Pf growth 48h 12µM, Pf growth 96h 10µM (no result: Shiga toxin inh, CHX counter)
Cc1ccc2nc(-c3ccncc3)cc(C(=O)N3CCC4(CC3)OCCO4)c2c1	Pf growth 96h inconclusive
CCOc1ccc(N(C(=O)c2cnccn2)C(C(=O)NC2CCCCC2)c2ccc(O)cc2)cc1 (stereo not drawn)	none
O=C(NNC(=O)C1CCC1)c1ccc(Br)cc1	none (no result: Shiga toxin inh, CHX counter)
O=C1/C(=C/c2ccc(F)cc2)SC(=S)N1CC(=O)N1CCCCC1c1cccnc1 (stereo not drawn)	Pf growth 96h inconclusive
COc1ccc(C[C@@H]2CN3C(=NC[C@@H]3C)N2C[C@H](C)NC(=O)CCC2CCCCC2)cc1	Pf growth 48h inconclusive, Pf growth 96h inconclusive
Cc1ccccc1CN(c1ccc(C(=O)N/N=C/c2ccc(OCC(N)=O)cc2)cc1)S(C)(=O)=O	Pf growth 48h inconclusive
CC(=O)Nc1ccc(Nc2cc(C)nc3c(-c4ccccc4)cnn23)cc1	Shiga toxin inh 71, CHX counter 34
COc1ccc(C(=O)N/N=C/c2ccc3cccc(OCc4ccccc4)c3n2)cc1	Pf growth 48h inconclusive, Shiga toxin inh 61, CHX counter 22
COc1ccc(C)cc1S(=O)(=O)N(C)CC(=O)N1CCN(C)CC1	none (no result: Pf growth 48h)
C/C(=C\C(=O)OCC(=O)NCc1ccccc1)C(=O)OCC(=O)NCc1ccccc1	none
O=C(Nc1nnc(-c2ccncc2)o1)c1ccc2ccccc2c1	Pf growth 96h inconclusive (no result: SARS PLP yeast)
C#CCOCCOCCOCCNc1nc(N2CCN(C(=O)CCCCCCCCCCNC(=O)[C@@H]([C@H](C)O)n3cc(C)nn3)CC2)nc(N2CCN(C(=O)CCCCCCCCCCNC(=O)[C@@H]([C@H](C)O)n3cc(C)nn3)CC2)n1	Pf growth 48h 0.1µM, Pf growth 96h 0.074µM (no result: Shiga toxin inh, CHX counter)
COc1ccc(C(=O)Nc2ccc(C)cc2C(=O)c2ccccc2)c(OC)c1	Pf growth 96h inconclusive
CCCCN(C)C(=S)Nc1ccsc1C(=O)OC	Pf growth 48h inconclusive, Pf growth 96h inconclusive
CCn1cc([N+](=O)[O-])c(C(=O)N2N=C(c3ccccc3)CC2c2ccc([N+](=O)[O-])cc2)n1 (stereo not drawn)	Pf growth 48h 13µM, Pf growth 96h inconclusive
Cc1c(C(=O)N/N=C/c2ccccc2)sc(=S)n1C	Pf growth 96h 13.1µM
CCn1c(SCC(=O)N2c3ccccc3CCc3ccccc32)nnc1-c1ccc(OC)cc1	Pf growth 48h 4.1µM, Pf growth 96h 9.3µM
CC1(C)COC(c2cccc(C3=NC(C)(C)CO3)n2)=N1	none
Cc1ccc(S(=O)(=O)N2CCC(C(=O)NCCCn3ccnc3)CC2)cc1	none
COc1ccc(NC2CCCN(C(=O)c3cccs3)C2)cc1 (stereo not drawn)	Pf growth 96h inconclusive
C/C(Cn1cnc([N+](=O)[O-])n1)=N/NC(=O)COc1c(Cl)cc(Cl)cc1Cl	none
O=C(CSC1=NCCS1)Nc1ccc(F)cc1	none
CCCCC(c1nnnn1C1CCCC1)N1CCN(C(=O)c2ccco2)CC1 (stereo not drawn)	Pf growth 48h 2.08µM (no result: Pf growth 96h)
Nc1ccccc1C(=O)NC12CC3CC(CC(C3)C1)C2	Pf growth 96h inconclusive
CCn1c(C)cc(/C=C2\C(=O)NC(=O)N(c3ccccc3C)C2=O)c1C	none
O=C(NCc1ccco1)c1cc2ccccc2c(=O)o1	Shiga toxin inh 148.5, CHX counter 66.5
